Our source for the outcome values is PubChem BioAssay AID602381 (National Center for Advancing Translational Sciences (NCATS), 2012).

Structures are written as SMILES. The source made the active and inactive calls. Calls follow the shape of the dose curve; as a rule, active = well fitted curve in the direction sought with a large enough effect; inactive = no such curve, though single readings can be large or run the other way.

Pyruvate kinase PKLR (Homo sapiens), sequence (P30613 whole entry, looked up, canonical isoform): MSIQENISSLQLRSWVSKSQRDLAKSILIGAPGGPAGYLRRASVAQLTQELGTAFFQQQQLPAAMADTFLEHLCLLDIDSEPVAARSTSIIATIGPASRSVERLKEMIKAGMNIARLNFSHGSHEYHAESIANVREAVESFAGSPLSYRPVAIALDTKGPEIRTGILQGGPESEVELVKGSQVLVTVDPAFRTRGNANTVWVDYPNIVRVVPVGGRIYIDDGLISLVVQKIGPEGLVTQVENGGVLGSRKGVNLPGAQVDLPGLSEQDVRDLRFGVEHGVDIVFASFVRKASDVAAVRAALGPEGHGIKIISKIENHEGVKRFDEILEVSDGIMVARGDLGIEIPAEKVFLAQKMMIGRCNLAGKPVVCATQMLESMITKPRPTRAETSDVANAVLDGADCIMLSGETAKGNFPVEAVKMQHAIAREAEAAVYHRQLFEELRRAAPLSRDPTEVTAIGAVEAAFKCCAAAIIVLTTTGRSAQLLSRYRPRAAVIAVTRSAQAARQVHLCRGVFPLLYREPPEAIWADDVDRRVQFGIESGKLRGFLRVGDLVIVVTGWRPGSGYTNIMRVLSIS

The test concerns the target Pyruvate kinase PKLR (Homo sapiens) (UniProt P30613). Put plainly: qHTS for Activators of Human Muscle Isoform 2 Pyruvate Kinase (PK): Extended Characterization using Reticulocyte PK. The settings on record: purified hPK-R, Kinase-Glo ATP luminescence, 1 h; series mostly up to 57.5 µM. The text has this:
Human pyruvate kinase reticulocyte (hPK-R) enzyme was supplied as a highly purified (>95% pure) preparation from Structural Genomics Consortium in Toronto (Ontario, Canada) and assayed for its ability to generate ATP from ADP using phosphoenolpyruvate (PEP) as a substrate. ATP generation was detected in a coupled reaction by luciferase-mediated luminescence, an ATP-dependent process. Pyruvate kinase substrates, PEP and ADP, were present in the assay at Km and approximately 10-fold below Km respectively. The enzyme was assayed at an intermediate level of activity to screen for both inhibitors and activators. NIH Chemical Genomics Center [NCGC] NIH Molecular Libraries Probe Centers Network [MLPCN] MLPCN Grant: MH085679 Assay Submitter (PI): Matthew G. Vander Heiden, Harvard Medical School
Three uL of substrate mix (at r.t.) in assay buffer (50 mM Imidazole pH7.2, 50 mM KCl, 7 mM MgCl2, 0.01% Tween 20, 0.05% BSA) was dispensed into white solid bottom 1,536 well microtiter plates so that the final concentrations of substrates in the assay were 0.1 mM ADP and 0.5 mM PEP. 23 nL of compound were delivered by a pin tool and 1 uL of enzyme mix (final concentration of 0.1 nM) in assay buffer (4 degree Celsius) was added. Plates were incubated at room temperature for 1 hour. Two uL of detection mix (Kinase-Glo, Promega; at 4 degree Celsius protected from light) was added and luminescence read by a ViewLux (Perkin Elmer) at 1 second exposure/plate. Data were normalized to the uninhibited (row 31). Additionally, a no enzyme and 5-fold enzyme control was dispensed in row 32, split equally between the two conditions.
A general note: qHTS replaces the single test concentration by a dilution series.
Regarding `Cc1cc2c(s1)c1cnn(Cc3ccc(F)cc3F)c(=O)c1n2C`, the outcome was inactive.

Take `Cc1cc2c(s1)c1cnn(Cc3c(Cl)ccc(C)c3F)c(=O)c1n2C`: the outcome was inactive.

For the compound `COc1cccc(Cn2ncc3c4sc(S(C)=O)cc4n(C)c3c2=O)c1` (stereo not given), the compound was classed as inactive.

Consider `Cc1cc2c(s1)c1cnn(Cc3cc(F)ccc3F)c(=O)c1n2C`, for which the compound was classed as inactive.

For `Cc1cc2c(s1)c1cnn(Cc3cc(F)c(F)cc3F)c(=O)c1n2C`, the call was inactive.
